Experimental data as given in PubChem BioAssay AID1650 (Southern Research Specialized Biocontainment Screening …, 2009).
Potency and affinity values are given separately. A number with no mark means an inactive call. How the calls were made is not given here.

Assay: mammalian cell viability reduction – secondary assay, cytotoxicity control for West Nile virus antiviral project, dose response (AID 1650)
Settings: Mammalian host cell viability, cytotoxicity counter-screen; series mostly up to 10 µM; viability: at the top concentration

Compound | viability
Cc1ccc(-n2c(O)c(C=Nc3ccc4c(c3)OCO4)c3ccccc3c2=O)cc1C | 79.1% [at 20 µM]
Cc1onc(-c2cccc(Cl)c2Cl)c1C(=O)O/N=C(\N)c1ccc([N+](=O)[O-])o1 | 80.5%
O=C(CCN1C(=O)/C(=C/c2ccccc2)SC1=S)NCCc1ccc(O)cc1 | 73.5%
CCOc1ccc(/C=C/c2nc(C#N)c(NCCCN(C)C)o2)cc1 | 83.3%
CN(C)CCCN(C(=O)c1ccco1)c1nc2ccc(Cl)cc2s1 | 83.3%
CC(C)(C)c1ccc(C(=O)O/N=C(\N)c2ccccc2)cc1 | 90.3% [at 20 µM]
CCCN(CCC)CCCNC(=S)Nc1ccc2nc(N3CCCC3)cc(C)c2c1 | 78% [at 20 µM]
COc1cc(-c2cc3nc(C)c(C)c(=O)n3[nH]2)cc(OC)c1OC | 93.8% [at 20 µM]
COc1ccc(-c2cc(C(=O)c3c(N)n(C)c(=O)n(C)c3=O)c3ccccc3n2)cc1OC | 90.8%
Cc1c(NC(=O)COC(=O)c2cc(-c3ccc(-c4ccccc4)cc3)nc3ccccc23)c(=O)n(-c2ccccc2)n1C | 73.5% [at 5 µM]
CCOc1ccc(C(=O)CCC(=O)O)cc1 | 87.4%
CN(C)Cc1c(C(=O)N/N=C/c2cccc(OCc3c(F)cccc3Cl)c2)nnn1-c1nonc1N | 84.5% [at 20 µM]
COc1cc(CNC(C)(C)CO)ccc1OCC(=O)Nc1ccc(Br)cc1 | 85.6%
O=C(COC(=O)CN1C(=O)c2ccccc2C1=O)Nc1ccc(S(=O)(=O)N2CCCC2)cc1 | 90.3% [at 20 µM]
COc1ccc(NC(=S)Nc2ccc3nsnc3c2)cc1 | 85.6%
COc1ccc2cc(Br)ccc2c1CC(=O)NC1CC(C)(C)NC(C)(C)C1 | 87.9%
O=C(c1cccc(S(=O)(=O)N2CCOCC2)c1)N1CCOCC1 | 89.1%
COc1cc([C@H]2c3[nH]c4ccccc4c3C[C@H]3C(=O)N4[C@@H](c5cc(OC)c(OC)c(OC)c5)c5[nH]c6ccccc6c5C[C@H]4C(=O)N23)cc(OC)c1OC | 77.5% [at 20 µM]
CC1CCN(c2nc3ccc(C(=O)NCCCN4CCCCC4C)cc3s2)CC1 (stereo not given) | 78.7%
CCc1cc(-c2[nH]ncc2-c2ccc(OC)cc2)c(O)cc1O | 86.2% [at 20 µM]

Compound | viability
CC12CC3(C)CC(C)(C1)CC(C(=O)NCC(=O)O)(C2)C3 | 82.8%
COc1ccc(-c2cc3c(=O)n(CC(=O)NCc4ccccc4F)ncn3n2)cc1 | 87.8% [at 20 µM]
CCCc1nc([N+](=O)[O-])c(S(=O)(=O)c2ccccc2)n1CC(C)C | 92.9% [at 20 µM]
Cc1ccc(-c2nc3ccccc3s2)cc1NC(=S)NC(=O)c1cccc2ccccc12 | 88.9%
CN1CCN(C(=O)CCN2C(=O)/C(=C/c3cccc(Br)c3)SC2=S)CC1 | 78.5%
COc1cc(C(CCN2CCCC(C)C2)c2c(OC)cc(OC)c3c(-c4ccccc4)cc(=O)oc23)cc(OC)c1OC (stereo not given) | 86.6% [at 20 µM]
CCOc1cc(/C=N/N=C(\N)c2nonc2N)cc(Br)c1OCc1cccc2ccccc12 | 70.8% [at 20 µM]
CC1=CC(C)(C)N2C(=O)C3(NCCc4c3[nH]c3ccccc43)c3cc(C)cc1c32 (stereo not given) | 92.3%
CCN(CC)CCCNC(=O)c1[nH]c2ccccc2c1Sc1ccc(Cl)cc1 | 84.4%
Cc1cccc(N(CC(=O)NCc2ccco2)C(=O)CCC(=O)Nc2ccccn2)c1C | 72.5% [at 20 µM]
CN1CCN(C(=O)CCN2C(=O)/C(=C/c3ccc(F)cc3)SC2=S)CC1 | 75.9%
O=c1c(-c2ccccc2)c1-c1ccccc1 | 80.4%
CCC(C)c1ccccc1NC(=O)COC(=O)c1ccc2[nH]c3c(c2c1)CCCC3 (stereo not given) | 72%
CN(C)CCNC=C(C(=O)Nc1ccc(Cl)cc1Cl)C(=O)Nc1ccc(Cl)cc1Cl | 80.2% [at 20 µM]
Cc1cc(C)c(CSc2ncc(-c3ccc([N+](=O)[O-])cc3)[nH]2)c(C)c1 | 80.5%
CCCCc1nc2ccccc2c(N)c1CCC (tested in a mixture with another compound) | 81.9%
Cc1cncn1CCc1nc2c3ccccc3nc(SCC(=O)Nc3cccc(Cl)c3)n2n1 | 80.1% [at 20 µM]
COc1c(O)ccc2c1CN1CCc3cc4c(cc3C1C2)OCO4 (stereo not given) | 83.5%
Cc1ccc2[nH]c(=O)c(CN(CCCN3CCOCC3)C(=O)Nc3ccc(Cl)cc3)cc2c1 | 77.5% [at 20 µM]
COc1ccc(NC(=O)CSc2nc3c(sc4ccccc43)c(=O)n2CCCN2CCCC2)cc1 | 75.6%
